# Laboratory results reported in ChEMBL document CHEMBL1961873, “Compounds: GSK PKIS; Assays: Nanosyn kinase panel” (2012).
# Assays:
# [1] = target: Tyrosine-protein kinase Fyn (Homo sapiens) (UniProt P06241); conditions: at 1 µM
# [2] = target: Tyrosine-protein kinase HCK (Homo sapiens) (UniProt P08631); conditions: at 0.1 µM
# [3] = target: Tyrosine-protein kinase HCK (Homo sapiens) (UniProt P08631); conditions: at 1 µM
# [4] = target: Insulin-like growth factor 1 receptor (Homo sapiens) (UniProt P08069); conditions: at 0.1 µM
# [5] = target: Insulin-like growth factor 1 receptor (Homo sapiens) (UniProt P08069); conditions: at 1 µM
# [6] = target: Insulin receptor (Homo sapiens) (UniProt P06213); conditions: at 0.1 µM
# [7] = target: Insulin receptor (Homo sapiens) (UniProt P06213); conditions: at 1 µM
# [8] = target: Insulin receptor-related protein (Homo sapiens) (UniProt P14616); conditions: at 0.1 µM
# [9] = target: Insulin receptor-related protein (Homo sapiens) (UniProt P14616); conditions: at 1 µM
# [10] = target: T1, Tyrosine-protein kinase ITK/TSK (Homo sapiens) (UniProt Q08881); conditions: at 0.1 µM
# T1 sequence (whole entry): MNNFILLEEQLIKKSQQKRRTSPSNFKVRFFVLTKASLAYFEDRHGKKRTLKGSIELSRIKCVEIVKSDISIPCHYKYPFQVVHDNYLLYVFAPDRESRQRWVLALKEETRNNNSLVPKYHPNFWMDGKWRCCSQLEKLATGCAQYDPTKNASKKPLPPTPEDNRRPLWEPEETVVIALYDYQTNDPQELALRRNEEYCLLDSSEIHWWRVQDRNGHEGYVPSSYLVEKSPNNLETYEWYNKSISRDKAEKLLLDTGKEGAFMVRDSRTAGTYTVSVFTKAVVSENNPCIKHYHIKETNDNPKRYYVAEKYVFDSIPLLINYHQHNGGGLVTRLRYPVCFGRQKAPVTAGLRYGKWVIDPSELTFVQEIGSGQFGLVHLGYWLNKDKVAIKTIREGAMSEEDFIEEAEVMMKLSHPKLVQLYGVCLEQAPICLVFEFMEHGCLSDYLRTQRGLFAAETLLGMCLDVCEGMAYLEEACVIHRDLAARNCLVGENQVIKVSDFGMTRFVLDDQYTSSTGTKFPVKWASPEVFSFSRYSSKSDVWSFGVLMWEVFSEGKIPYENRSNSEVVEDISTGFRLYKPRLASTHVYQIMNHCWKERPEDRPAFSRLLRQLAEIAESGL
# [11] = target: T1, Tyrosine-protein kinase ITK/TSK (Homo sapiens); conditions: at 1 µM
# [12] = target: Tyrosine-protein kinase JAK1 (Homo sapiens) (UniProt P23458); conditions: at 0.1 µM
# [13] = target: Tyrosine-protein kinase JAK1 (Homo sapiens) (UniProt P23458); conditions: at 1 µM
# [14] = target: Tyrosine-protein kinase JAK2 (Homo sapiens) (UniProt O60674); conditions: at 0.1 µM
# [15] = target: Tyrosine-protein kinase JAK2 (Homo sapiens) (UniProt O60674); conditions: at 1 µM
# [16] = target: T2, Tyrosine-protein kinase JAK3 (Homo sapiens) (UniProt P52333); conditions: at 0.1 µM
# T2 sequence (whole entry): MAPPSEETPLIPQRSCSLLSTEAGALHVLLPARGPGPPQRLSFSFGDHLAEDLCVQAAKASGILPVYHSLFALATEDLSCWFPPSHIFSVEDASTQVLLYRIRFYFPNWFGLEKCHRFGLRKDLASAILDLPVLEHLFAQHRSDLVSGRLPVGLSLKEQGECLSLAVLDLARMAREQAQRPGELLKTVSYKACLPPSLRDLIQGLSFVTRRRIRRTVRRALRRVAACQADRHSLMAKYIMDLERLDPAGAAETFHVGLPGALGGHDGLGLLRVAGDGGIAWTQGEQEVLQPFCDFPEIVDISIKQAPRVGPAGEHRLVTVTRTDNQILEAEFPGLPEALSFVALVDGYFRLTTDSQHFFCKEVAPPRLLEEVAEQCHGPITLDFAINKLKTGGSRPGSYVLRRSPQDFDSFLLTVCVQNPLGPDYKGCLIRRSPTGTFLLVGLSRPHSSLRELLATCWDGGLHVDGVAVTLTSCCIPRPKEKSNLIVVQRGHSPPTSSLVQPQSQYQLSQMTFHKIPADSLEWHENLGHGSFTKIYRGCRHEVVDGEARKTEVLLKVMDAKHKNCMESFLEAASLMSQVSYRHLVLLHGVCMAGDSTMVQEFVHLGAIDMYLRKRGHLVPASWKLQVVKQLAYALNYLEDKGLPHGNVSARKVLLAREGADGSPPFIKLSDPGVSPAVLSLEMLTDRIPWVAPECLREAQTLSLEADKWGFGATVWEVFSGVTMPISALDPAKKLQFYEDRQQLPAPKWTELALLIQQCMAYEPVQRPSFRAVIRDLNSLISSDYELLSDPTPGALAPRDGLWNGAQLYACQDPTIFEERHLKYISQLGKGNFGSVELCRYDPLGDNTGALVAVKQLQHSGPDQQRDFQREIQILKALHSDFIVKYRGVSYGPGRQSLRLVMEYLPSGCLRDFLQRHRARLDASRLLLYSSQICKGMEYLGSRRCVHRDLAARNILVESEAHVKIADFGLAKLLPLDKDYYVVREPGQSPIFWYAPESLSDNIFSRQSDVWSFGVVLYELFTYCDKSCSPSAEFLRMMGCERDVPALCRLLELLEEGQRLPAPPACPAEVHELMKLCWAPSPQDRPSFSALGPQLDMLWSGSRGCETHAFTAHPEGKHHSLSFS
# [17] = target: T2, Tyrosine-protein kinase JAK3 (Homo sapiens); conditions: at 1 µM
# [18] = target: Vascular endothelial growth factor receptor 2 (Homo sapiens) (UniProt P35968); conditions: at 0.1 µM
# [19] = target: Vascular endothelial growth factor receptor 2 (Homo sapiens) (UniProt P35968); conditions: at 1 µM
# [20] = target: Mast/stem cell growth factor receptor Kit (Homo sapiens) (UniProt P10721); conditions: at 0.1 µM;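 note: values are mean inhibition of KIT, from the GSK PKIS dataset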
# Chain of Mast/stem cell growth factor receptor Kit (Homo sapiens) (P10721 whole entry): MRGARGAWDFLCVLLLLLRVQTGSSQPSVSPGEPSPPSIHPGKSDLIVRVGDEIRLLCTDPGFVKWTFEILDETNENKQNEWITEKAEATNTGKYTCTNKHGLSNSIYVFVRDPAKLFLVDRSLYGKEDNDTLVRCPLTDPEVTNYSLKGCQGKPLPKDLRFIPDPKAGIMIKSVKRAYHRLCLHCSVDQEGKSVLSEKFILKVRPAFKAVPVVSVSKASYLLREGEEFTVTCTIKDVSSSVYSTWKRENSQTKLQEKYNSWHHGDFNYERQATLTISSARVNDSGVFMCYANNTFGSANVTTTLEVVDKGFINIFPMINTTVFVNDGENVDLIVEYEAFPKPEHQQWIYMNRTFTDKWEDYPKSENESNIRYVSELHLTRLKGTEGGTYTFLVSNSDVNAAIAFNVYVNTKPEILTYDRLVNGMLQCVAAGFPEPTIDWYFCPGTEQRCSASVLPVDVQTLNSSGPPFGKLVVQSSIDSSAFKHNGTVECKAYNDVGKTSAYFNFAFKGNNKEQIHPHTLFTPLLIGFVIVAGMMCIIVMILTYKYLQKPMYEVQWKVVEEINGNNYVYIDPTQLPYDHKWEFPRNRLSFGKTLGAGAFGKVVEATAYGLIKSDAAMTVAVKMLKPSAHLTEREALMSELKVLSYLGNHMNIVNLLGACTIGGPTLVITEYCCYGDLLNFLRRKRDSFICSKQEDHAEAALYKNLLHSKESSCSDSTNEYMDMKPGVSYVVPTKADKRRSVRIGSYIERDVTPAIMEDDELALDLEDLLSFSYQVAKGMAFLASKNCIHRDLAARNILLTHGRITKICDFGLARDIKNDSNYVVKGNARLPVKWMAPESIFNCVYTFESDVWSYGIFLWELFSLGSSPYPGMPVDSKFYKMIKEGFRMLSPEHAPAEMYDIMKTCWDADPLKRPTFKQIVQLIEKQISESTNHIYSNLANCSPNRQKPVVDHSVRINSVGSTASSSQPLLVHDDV
# Chain of Tyrosine-protein kinase HCK (Homo sapiens) (P08631 2-526 limits assumed): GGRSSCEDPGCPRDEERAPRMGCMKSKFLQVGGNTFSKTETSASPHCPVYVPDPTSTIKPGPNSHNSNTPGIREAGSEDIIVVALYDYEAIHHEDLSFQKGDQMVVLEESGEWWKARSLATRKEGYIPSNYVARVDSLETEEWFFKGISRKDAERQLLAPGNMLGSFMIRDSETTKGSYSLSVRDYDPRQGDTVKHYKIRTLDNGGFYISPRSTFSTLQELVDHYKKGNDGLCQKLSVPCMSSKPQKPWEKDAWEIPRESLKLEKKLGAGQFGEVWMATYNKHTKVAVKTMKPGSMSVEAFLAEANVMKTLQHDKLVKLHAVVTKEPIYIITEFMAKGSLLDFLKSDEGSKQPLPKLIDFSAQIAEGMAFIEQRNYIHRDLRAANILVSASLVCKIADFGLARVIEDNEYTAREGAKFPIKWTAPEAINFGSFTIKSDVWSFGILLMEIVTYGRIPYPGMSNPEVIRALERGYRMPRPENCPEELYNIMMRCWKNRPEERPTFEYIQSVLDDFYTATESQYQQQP
# Chain of Insulin receptor-related protein (Homo sapiens) (P14616 27-742 limits assumed): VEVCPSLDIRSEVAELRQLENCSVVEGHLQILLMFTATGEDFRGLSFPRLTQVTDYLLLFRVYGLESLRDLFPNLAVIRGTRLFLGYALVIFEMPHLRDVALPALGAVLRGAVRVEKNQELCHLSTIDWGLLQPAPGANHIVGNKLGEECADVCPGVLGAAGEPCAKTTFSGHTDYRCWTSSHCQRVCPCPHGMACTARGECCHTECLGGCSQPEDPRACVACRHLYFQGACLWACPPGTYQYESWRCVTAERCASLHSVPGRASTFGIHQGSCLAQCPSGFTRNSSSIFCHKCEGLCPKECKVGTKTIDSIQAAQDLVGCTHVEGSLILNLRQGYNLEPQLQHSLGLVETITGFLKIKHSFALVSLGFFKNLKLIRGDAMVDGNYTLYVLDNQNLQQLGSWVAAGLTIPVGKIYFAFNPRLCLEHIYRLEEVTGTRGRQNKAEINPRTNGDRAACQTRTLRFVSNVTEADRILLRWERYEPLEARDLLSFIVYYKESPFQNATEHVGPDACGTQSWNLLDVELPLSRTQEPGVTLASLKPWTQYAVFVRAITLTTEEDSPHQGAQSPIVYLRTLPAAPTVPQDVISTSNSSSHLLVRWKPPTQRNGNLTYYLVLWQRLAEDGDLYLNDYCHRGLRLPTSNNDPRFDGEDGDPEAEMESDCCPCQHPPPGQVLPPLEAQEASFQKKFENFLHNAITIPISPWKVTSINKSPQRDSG
# Chain of Insulin receptor-related protein (Homo sapiens) (P14616 747-1297 limits assumed): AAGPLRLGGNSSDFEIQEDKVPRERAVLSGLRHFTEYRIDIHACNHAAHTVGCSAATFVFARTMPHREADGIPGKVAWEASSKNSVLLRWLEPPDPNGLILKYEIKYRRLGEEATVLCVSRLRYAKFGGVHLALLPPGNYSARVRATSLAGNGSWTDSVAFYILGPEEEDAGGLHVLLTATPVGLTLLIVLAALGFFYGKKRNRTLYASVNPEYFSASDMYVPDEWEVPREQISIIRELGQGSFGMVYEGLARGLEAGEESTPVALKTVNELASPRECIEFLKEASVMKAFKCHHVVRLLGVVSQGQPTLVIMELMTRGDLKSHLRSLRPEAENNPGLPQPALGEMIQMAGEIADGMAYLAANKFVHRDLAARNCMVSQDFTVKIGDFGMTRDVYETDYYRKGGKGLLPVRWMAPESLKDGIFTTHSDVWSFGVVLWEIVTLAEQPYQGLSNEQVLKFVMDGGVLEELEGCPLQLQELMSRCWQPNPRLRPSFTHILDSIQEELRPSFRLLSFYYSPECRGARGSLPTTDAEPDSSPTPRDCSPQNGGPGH
# Chain of Vascular endothelial growth factor receptor 2 (Homo sapiens) (P35968 whole entry): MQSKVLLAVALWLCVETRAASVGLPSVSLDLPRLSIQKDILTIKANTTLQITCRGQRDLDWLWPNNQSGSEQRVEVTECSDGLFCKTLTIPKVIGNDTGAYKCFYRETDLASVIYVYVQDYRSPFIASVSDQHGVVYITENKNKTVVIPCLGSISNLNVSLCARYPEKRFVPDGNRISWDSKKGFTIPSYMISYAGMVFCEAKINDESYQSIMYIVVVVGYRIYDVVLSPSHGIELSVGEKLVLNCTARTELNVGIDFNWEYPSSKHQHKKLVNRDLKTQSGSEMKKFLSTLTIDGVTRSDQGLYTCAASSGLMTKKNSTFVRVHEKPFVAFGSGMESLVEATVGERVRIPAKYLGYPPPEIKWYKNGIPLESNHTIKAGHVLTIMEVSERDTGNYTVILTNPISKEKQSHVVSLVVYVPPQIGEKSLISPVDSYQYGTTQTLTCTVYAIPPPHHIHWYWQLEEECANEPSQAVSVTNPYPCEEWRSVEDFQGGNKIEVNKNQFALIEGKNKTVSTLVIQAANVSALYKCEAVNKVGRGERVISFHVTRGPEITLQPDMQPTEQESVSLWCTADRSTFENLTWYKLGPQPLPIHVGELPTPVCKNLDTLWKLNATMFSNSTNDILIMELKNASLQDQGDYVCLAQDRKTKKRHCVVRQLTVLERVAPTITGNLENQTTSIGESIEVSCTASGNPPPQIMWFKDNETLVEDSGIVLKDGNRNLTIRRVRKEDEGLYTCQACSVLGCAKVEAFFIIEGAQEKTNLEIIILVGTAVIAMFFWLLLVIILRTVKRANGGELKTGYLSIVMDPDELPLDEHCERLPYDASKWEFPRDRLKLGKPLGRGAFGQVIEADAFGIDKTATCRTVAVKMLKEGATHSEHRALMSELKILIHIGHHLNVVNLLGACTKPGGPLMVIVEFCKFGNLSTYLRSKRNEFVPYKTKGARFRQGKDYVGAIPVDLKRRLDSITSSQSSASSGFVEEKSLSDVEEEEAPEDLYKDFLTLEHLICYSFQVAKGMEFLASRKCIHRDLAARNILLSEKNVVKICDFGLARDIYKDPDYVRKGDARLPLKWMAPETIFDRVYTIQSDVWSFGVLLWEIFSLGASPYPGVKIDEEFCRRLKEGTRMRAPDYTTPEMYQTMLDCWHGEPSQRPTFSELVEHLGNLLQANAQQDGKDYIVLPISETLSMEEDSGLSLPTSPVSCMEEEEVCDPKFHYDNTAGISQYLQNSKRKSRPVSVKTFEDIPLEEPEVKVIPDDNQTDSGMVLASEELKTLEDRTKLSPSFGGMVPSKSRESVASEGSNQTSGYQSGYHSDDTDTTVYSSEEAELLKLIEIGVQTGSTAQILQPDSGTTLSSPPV
# Chain of Tyrosine-protein kinase Fyn (Homo sapiens) (P06241 2-537 limits assumed): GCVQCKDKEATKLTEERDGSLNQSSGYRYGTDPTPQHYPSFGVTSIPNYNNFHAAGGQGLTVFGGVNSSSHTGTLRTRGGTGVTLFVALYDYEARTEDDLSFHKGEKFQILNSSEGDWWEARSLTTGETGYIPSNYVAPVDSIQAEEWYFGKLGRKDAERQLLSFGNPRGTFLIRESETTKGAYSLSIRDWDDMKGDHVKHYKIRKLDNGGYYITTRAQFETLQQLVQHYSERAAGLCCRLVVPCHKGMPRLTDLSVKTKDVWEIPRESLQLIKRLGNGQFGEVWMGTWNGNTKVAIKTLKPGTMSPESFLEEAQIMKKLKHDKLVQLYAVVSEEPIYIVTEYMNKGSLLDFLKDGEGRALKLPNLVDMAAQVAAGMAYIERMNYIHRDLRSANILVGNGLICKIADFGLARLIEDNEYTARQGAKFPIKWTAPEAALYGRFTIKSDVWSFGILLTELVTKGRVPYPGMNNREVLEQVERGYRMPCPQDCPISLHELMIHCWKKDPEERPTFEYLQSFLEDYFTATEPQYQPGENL
SMILES,inhibition [1],inhibition [2],inhibition [3],inhibition [4],inhibition [5],inhibition [6],inhibition [7],inhibition [8],inhibition [9],inhibition [10],inhibition [11],inhibition [12],inhibition [13],inhibition [14],inhibition [15],inhibition [16],inhibition [17],inhibition [18],inhibition [19],inhibition [20]
COc1ccc2[nH]c3c4[nH]c5ccc(OC)cc5c4c4c(c3c2c1)C(=O)NC4=O,19%,20.1%,75.6%,5.28%,4.22%,6.91%,10.3%,3.27%,6.93%,1.85%,6.11%,0.96%,5.89%,-0.61%,-1.31%,-1.14%,12.8%,42.5%,68.3%,31.3%
CCN(CC)S(=O)(=O)c1ccc(OC)c(Nc2ncc(-c3ccccc3)o2)c1,45.2%,7.41%,28.1%,7.86%,7.98%,2.78%,2.35%,0.57%,0.72%,0.31%,2.62%,1.87%,0.33%,0.36%,1.73%,-0.47%,2.16%,31.3%,68%,33.5%
COc1cc(/C=N/Nc2ncnc3[nH]ncc23)ccc1O,41.2%,11.1%,54.2%,3.46%,12.5%,5.52%,15.3%,3.28%,3.65%,1.29%,7.65%,8.12%,9.29%,1.72%,4.07%,-1.64%,2.59%,10.3%,45.6%,11.4%
COC(=O)Nc1nc2ccc(S(=O)(=O)c3ccc(NC(=O)Nc4cc(C(F)(F)F)ccc4F)cc3)cc2[nH]1,1.28%,3.3%,7.43%,1.19%,1.62%,0.84%,1.88%,0.18%,1.09%,1.08%,2.62%,0.99%,-1.29%,1.28%,1.9%,-1.12%,0.84%,4.59%,6.23%,2.47%
CCn1c(-c2nonc2N)nc2c(C#CC(C)(C)O)nc(OC[C@H](N)c3ccccc3)cc21,4.61%,2.17%,9.34%,6.38%,2.6%,7.87%,1.38%,0.82%,2.71%,2.08%,1.49%,1.86%,-0.29%,-0.06%,1.71%,-2%,-0.34%,59.6%,96.1%,3.94%
O=C(O[C@H]1CN[C@H](C#Cc2cc3ncnc(Nc4ccc(Cc5ccccc5)cc4)c3s2)C1)N1CCOCC1,5.81%,1.46%,6.92%,-3.02%,-1.17%,-0.74%,-2.74%,0.8%,1.05%,-0.73%,0.7%,0.98%,1.8%,-0.09%,-0.66%,-2.28%,-1.16%,-0.84%,5.75%,2.78%
Nc1ncc(-c2cccc(S(N)(=O)=O)c2)c2scc(-c3ccc(F)c(Cl)c3)c12,32.6%,28.2%,76.1%,0.87%,1.23%,-0.93%,1.76%,2.94%,4.45%,0.53%,3.69%,2.73%,6.91%,0.29%,1.31%,-2.63%,-0.64%,6.89%,34.2%,38%
[O-][S+]1CCN(Cc2ccc(-c3ccc4ncnc(Nc5ccc(OCc6cccc(F)c6)c(Cl)c5)c4c3)o2)CC1,6%,6.09%,9.6%,3.08%,5.73%,5.28%,4.61%,2.99%,3.54%,1.07%,2.41%,6.24%,9.08%,1.51%,1.04%,-1.66%,-0.12%,5.24%,7.82%,4.47%
Nc1nc(-c2ccc(F)cc2)c(-c2ccc3ncccc3n2)s1,12.4%,5.89%,17.5%,4.9%,24.4%,6.61%,43.3%,2.47%,1.87%,2.58%,2.71%,2.95%,6.76%,2.05%,4.07%,-0.98%,1.8%,33.2%,71.1%,3.28%
CCn1c(-c2nonc2N)nc2ccccc21,0.78%,5.97%,8.93%,4.98%,6.36%,2.87%,1.78%,3.31%,2.08%,1.11%,0.89%,5.98%,-0.06%,1.96%,1.39%,-0.66%,1.16%,3.69%,4.29%,3.84%
CCCN(CCS(C)(=O)=O)Cc1ccc(-c2ccc3ncnc(Nc4ccc(OCc5cccc(F)c5)c(Cl)c4)c3c2)o1,2.14%,4.4%,8.65%,0.58%,1.93%,5.38%,5.24%,0.9%,1.54%,0.49%,1.15%,-0.11%,4.59%,0.69%,3.22%,0.2%,2.79%,4.89%,8.91%,2.87%
CS(=O)(=O)CCNCc1ccc(-c2ccc3ncnc(Nc4ccc(OCc5ccccc5)c(C(F)(F)F)c4)c3c2)o1,4.69%,4.59%,5.75%,-0.48%,-0.18%,0.37%,2.62%,2.84%,2.56%,0.4%,2.16%,2.98%,3.56%,1.86%,-0.24%,-4.36%,-1.51%,4.72%,5.31%,6.66%
CN(C)CCOc1ccc(-c2nc(-c3ccncc3)c(-c3ccc4c(c3)CC/C4=N\O)[nH]2)cc1,8.51%,3.04%,8.01%,4.59%,3.85%,5.62%,2.19%,6.12%,3.86%,0.77%,1.79%,3.43%,1.76%,1.76%,1.36%,-1.43%,0.64%,3.5%,5.84%,4.23%
